This is a sample that favours compounds with a hit; in the whole collection about 7.1% have one here.
IL1B secr inh = blocks inflammasome-driven IL-1 beta release; 360,000 tested, 4.7% active; AID 743279; THP-1 LPS/ATP IL-1B secretion, AlphaLISA, 16 h; stronger effect = lower value; activity change, % at 57.5 µM; in the data active = activity change below about -50%; inconclusive = mostly about -30% to -49%; also: % is scaled to controls: 0 for no effect and ±100 for the full control effect
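Secreted IL-1B measured by AlphaLISA bead assay after 16 h compound exposure of THP-1 cells; compounds (final up to 57.5 uM) added 1 h before LPS (250 ng/mL) and ATP (1.25 mM) stimulation; lower signal means less secretion.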
PINK1 expr mod = modulators of PINK1 expression; PINK1 immunofluorescence, high-content cytometry, 24 h; AID 624263; 410,000 tested, 0.2% active; Potency, µM (doses to about 76.6 µM), for the others: at the highest dose activation (PINK1 increase), hits mostly activators; active = well fitted activation curve with a large enough effect; inconclusive = small, poorly fitted or top-dose-only effect; cell line not stated here; also: potency is read from the fitted curve at half-maximal effect; % of control where 0% means no effect; nearly all actives have a fitted effect of over 65% in size
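Fluorescence from anti-PINK1 antibody, together with nuclear and cell stains, was scanned on a laser-scanning cytometer. Before staining, stable-line cells were incubated 24 hours with compounds at 5 concentrations; primary antibody 12 h at 10 degrees C.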
SW480 rerep = DNA re-replication induction in SW480 cells | SW480 DNA re-replication, Hoechst DNA content imaging, 48 h | Potency, µM (titrated, usually from 46.1 µM), without a hit: at the top dose re-replication activation, hits mostly activators | 340,000 tested, 1.8% active; also: potency is read from the fitted curve at half-maximal effect; % of control where 0% means no effect; nearly all actives have a fitted effect of over 55% in size
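Image-based DNA-content assay: after two days of treatment, nuclei were labelled with the DNA dye Hoechst and imaged, and hits were compounds raising the count of nuclei showing high fluorescence intensity.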
ATXN2 expr inh = ATXN2 expression inhibition | HEK-293 ATXN2-luciferase reporter, luminescence, 24 h | Potency, µM (top dose mostly 57 µM), for inactives: at the highest dose activity change, negative = inhibition, usual class: inhibitors | 360,000 tested, 0.72% active; also: potency is read from the fitted curve at half-maximal effect; % is scaled to controls: 0 for no effect and ±100 for the full control effect; nearly all actives have a fitted effect of over 55% in size
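ATXN2-luciferase reporter cells (luciferase flanked by upstream and downstream ATXN2 gene portions) were treated 24 h at 37 °C with compounds at up to 57 uM. SteadyGlo luminescence gave expression; GF-AFC fluorescence gave viability.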
MCF10A rereplic = DNA re-replication induction in MCF 10a cells; MCF 10A DNA re-replication, Hoechst nuclear intensity, 48 h; Potency, µM (highest dose often 46.1 µM), for inactives: at the top dose activity, positive = re-replication, hits mostly activators; 350,000 tested, 2.9% active; AID 624296; also: potency is read from the fitted curve at half-maximal effect; % of control where 0% means no effect; nearly all actives have a fitted effect of over 50% in size
ATXN viability = cell viability loss in ATXN counter-screen | S2 cells (HEK-293 line with an ATXN2-luciferase reporter) viability, CellTiter-Fluor protease fluorescence, 24 h | Potency, µM (doses to about 56.7 µM), usual class: cytotoxic | 400,000 tested, 0.49% active; also: potency is read from the fitted curve at half-maximal effect; nearly all actives have a fitted effect of over 40% in size
* hit, by the source's call; i = inactive; ? = inconclusive; nt = not tested or not shown; [ ] = dose if it differs, or a comment. Unless noted, calls follow the shape of the dose curve; as a rule, active = well fitted curve in the direction sought with a large enough effect; inconclusive = small, poorly fitted or top-dose-only effect, or another doubt; inactive = no such curve, though single readings can be large; an effect the other way counts as inactive or inconclusive.

SMILES	IL1B secr inh	PINK1 expr mod	SW480 rerep	ATXN2 expr inh	MCF10A rereplic	ATXN viability
Fc1ccc(CSc2nc3ccccc3[nH]2)cc1	-63.2*	3.1%[38.3 µM]	-4.3%	72.8%	2.0%	i
CCN(CC)S(=O)(=O)c1ccc(NC(=O)[C@H](CSCc2ccccc2)N2Cc3ccccc3C2=O)cc1	nt	-2.0%	nt	nt	nt	nt
COc1ccc(S(=O)(=O)N2CCOc3ccccc32)cc1	108.1	-0.2%	5.8µM*	0.0%	4.61µM*	i
CN(CCOc1ccc(Br)cc1)CC(O)COc1ccc(C#N)cc1 (configuration not stated)	-87.4*	1.0%	?	?	-1.2%	i
CN(C)c1ccc(CNC(=O)C2CCCN(S(=O)(=O)c3ccc4c(c3)CCCC(=O)N4)C2)cc1 (configuration not stated)	nt	1.2%	nt	nt	nt	nt
COc1ccc(Br)cc1CN1CCN(Cc2c[nH]c3ccccc23)CC1	-74.2*	-0.5%	?	?	?	i
Clc1cccc(-n2ncc3c(Nc4ccc5c(c4)OCCO5)ncnc32)c1	nt	1.3%	nt	11.9%	nt	?
COC(=O)c1ccc(NC(=O)C2CCN(S(=O)(=O)c3ccc4c(c3)CCCN4C(C)=O)CC2)cc1	nt	-1.6%	nt	-31.6%	nt	i
NC(=O)c1cc(N2C(=O)C=CC2=O)ccc1Cl	0.0	9.5%[38.3 µM]	?	?	18.4µM*	nt
Oc1cc(CNCc2ccccc2)c(O)cc1CNCc1ccccc1	-11.6	4.5%	13µM*	-9.3%	?	i
Cc1ccc(C)c(N2CCN(C(=O)c3cc4c(=O)n(Cc5ccccc5)ccc4nc3C)CC2)c1	nt	1.5%	nt	?	nt	?
CC(C)NC(=O)c1ccc2c(c1)nc1n2CCCCC1	nt	0.9%	nt	nt	nt	nt
CCc1nnc(SCc2nc(-c3ccccc3)oc2C)c2cc3sccc3n12	nt	0.6%	nt	-1.9%	nt	i
COc1ccc(Nc2oc(-c3ccc(COc4ccccc4C)o3)nc2C#N)cc1	nt	13.2%	nt	?	nt	?
O=C(c1ccc(Cl)c([N+](=O)[O-])c1)N1CCN(Cc2ccc3c(c2)OCO3)CC1	-75.6*	3.3%	-5.1%	?	24.5%	i
CC(=O)c1sc(Nc2ccc3c(c2)OCO3)nc1C	-25.7	0.7%	nt	31.4%	nt	i
CN(C)c1ccc(/C=C/C(=O)c2ccc3c(c2)OCO3)cc1	-91.7*	9.7%	?	69.1%	?	nt
Cc1cc(C)cc(NC(=O)[C@H](Cc2c[nH]c3ccccc23)NC(=O)[C@@H]2Cc3ccccc3CN2)c1	23.8	0.0%	18.4µM*	-25.9%	20.6µM*	?
CC(C)COc1ccc(C(=O)N2CCC(c3nc4ccccc4s3)CC2)cc1	nt	1.5%	nt	-11.8%	nt	i
CCc1ccc(CNC(=O)C2Cc3cc(S(=O)(=O)N4CCCCCC4)ccc3N2C(C)=O)cc1 (configuration not stated)	nt	0.8%	nt	-3.6%	nt	i
CC(=O)Nc1ccc(NC(=O)c2ccc(-c3ccnn3C)c3ccoc23)cc1	-92.8*	0.0%	nt	-2.7%	nt	i
Clc1cc2cccnc2c2ccccc12	14.7	8.5%	-7.0%	7.1%	-9.1%	i
NC(=O)C12CCCC(Br)(CCC1)C2	-62.5*	3.0%	-8.4%	-5.3%	-1.2%	i
CCN(C(=O)COC(=O)/C=C/c1nc2ccccc2s1)c1c(N)n(Cc2ccccc2)c(=O)[nH]c1=O	-59.7*	-1.1%	-7.8%	-11.4%	28.6%	i
Cc1cc(C(=O)N2CCN(c3ccc([N+](=O)[O-])cc3)CC2)c(C)o1	-19.7	0.1%	4.11µM*	?	3.66µM*	i
SMILES	IL1B secr inh	PINK1 expr mod	SW480 rerep	ATXN2 expr inh	MCF10A rereplic	ATXN viability
COc1ccc(-c2csc(C(NC(C)=O)c3cccc(OC)c3)n2)cc1 (configuration not stated)	22.1	5.4%	nt	-10.8%	nt	i
C=C(C)CN=C1SC(C(=O)Nc2sc3c(c2C(=O)OC)CCC3)C(N)=C1C(N)=O (configuration not stated)	-3.4	2.6%	?	-2.9%	4.11µM*	i
CCn1ccnc1CN(C)Cc1cn(-c2ccc(C)cc2)nc1-c1ccc(F)cc1	-13.5	7.5%	-5.4%	nt	3.5%	?
CC1Cc2cc(S(=O)(=O)NCc3ccc(N(C)C)cc3)ccc2N1C(=O)C1CCC1 (configuration not stated)	nt	-0.3%	nt	?	nt	i
Cc1ccc(C)c(S(=O)(=O)Nc2ccc3cn[nH]c3c2)c1	-4.3	1.1%	-0.5%	nt	0.8%	?
COc1ccc(N=N/C(=C\O)C(=O)c2cccs2)cc1	-80.7*	4.1%	?	?	?	?
Cc1ccccc1Cn1ccc(NC(=O)c2cnn3c2NC(c2ccccc2)CC3C(F)(F)F)n1 (configuration not stated)	-66.1*	11.0%[38.3 µM]	9.6%	-0.8%	26.8%	i
COc1ccc(Oc2c(Cl)cnn(-c3ccc(C)cc3)c2=O)cc1	-114.4*	-4.7%	?	?	?	i
CCCCCCCCN1C(=O)[C@H](CC(=O)N2CCN(C(=O)C3CC3)CC2)C[C@@]2(C(=O)OCC)CCCC=C12	-65.8*	3.8%	nt	?	nt	14.1µM*
CN(/N=C/c1ccc(Br)o1)C1=NS(=O)(=O)c2ccccc21	-7.1	6.2%	?	-23.2%	23.1µM*	nt
CN(C)c1nc(N/N=C\c2ccc(Cl)c([N+](=O)[O-])c2)nc(Nc2ccc(F)cc2)n1	-89.5*	?	?	?	?	i
CCC(C(=O)Nc1cccc(-c2cn3cccnc3n2)c1)c1ccccc1 (configuration not stated)	nt	1.1%	nt	-10.8%	nt	i
CC1=C(C(=O)Nc2cc(Cl)ccc2C)C2(CCCCC2)OC1=O	nt	-0.1%	nt	nt	nt	nt
Cc1ccccc1C(=O)NNC(=O)C(=O)N1CCCCC1	24.5	1.3%	-8.7%	7.1%	-17.1%	i
Cc1ccc(-c2cc3c(n2-c2ccccc2F)CC(C)(C)CC3=O)cc1	nt	-1.5%	nt	12.4%	nt	i
CCC(=O)NC(Nc1sc2c(c1C(=O)OC)CCCC2)(C(F)(F)F)C(F)(F)F	24.4	11.4%	-0.3%	0.3%	4.9%	i

Bioassay records: PubChem BioAssay, National Center for Advancing Translational Sciences (NCATS)
